# The whole screen tested about 5,500 compounds, of which about 2,000 (36%) were called active. Roughly 18% stayed inconclusive and do not appear here. This is one part of the list. Unmarked numbers belong to inactive results. No stated cut-off is given here; in the data, active means normalized growth mostly below about 0.91 (no sharp cut-off); inconclusive means no clear call, values can overlap the other calls; inactive means mostly above about 0.92.
# Assay: chemical genetic growth profiling, strain panel (AID 1159580);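 further: tested at 20 µM; growth read once vehicle control cultures reached saturation at 30 °C; 1 = growth at the plate median or of vehicle wells; lower values mean less growth of the strain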
# Settings: S. cerevisiae deletion strains, growth OD
smiles,measurement,setting,value
CSC(=NS(=O)(=O)c1ccccc1)SC,normalized growth,"locus YAL013W, strain DEP1, hits give low values",0.985
same,normalized growth,"locus YBR229C, strain ROT2, hits give low values",0.979
same,normalized growth,"locus YDL101C, strain DUN1, hits give low values",0.98
same,normalized growth,"locus YDL134C, strain PPH21, hits give low values",1.01
same,normalized growth,"locus YDR150W, strain NUM1, hits give low values",0.938
same,normalized growth,"locus YEL061C, strain CIN8, hits give low values",1.03
same,normalized growth,"locus YGR078C, strain PAC10, hits give low values",0.985
same,normalized growth,"locus YHR030C, strain SLT2, hits give low values",0.83
same,normalized growth,"locus YHR087W, strain rtc3, hits give low values",1.02
same,normalized growth,"locus YJL187C, strain SWE1, hits give low values",1
same,normalized growth,"locus YJR043C, strain POL32, hits give low values",0.96
same,normalized growth,"locus YJR075W, strain HOC1, hits give low values",0.977
same,normalized growth,"locus YKL190W, strain CNB1, hits give low values",1
same,normalized growth,"locus YLR039C, strain RIC1, hits give low values",0.595 (active)
same,normalized growth,"locus YLR058C, strain SHM2 (second series), hits give low values",0.987
same,normalized growth,"locus YLR085C, strain ARP6, hits give low values",0.901
same,normalized growth,"locus YLR262C, strain YPT6, hits give low values",0.513 (active)
same,normalized growth,"locus YML094W, strain GIM5, hits give low values",0.921
same,normalized growth,"locus YMR219W, strain ESC1, hits give low values",0.995
same,normalized growth,"locus YMR263W, strain SAP30, hits give low values",0.974
same,normalized growth,"locus YNL153C, strain GIM3, hits give low values",1
same,normalized growth,"locus YNL298W, strain CLA4 (second series), hits give low values",1.02
same,normalized growth,"locus YNL322C, strain KRE1, hits give low values",0.971
same,normalized growth,"locus YNR030W, strain Alg12, hits give low values",0.989
same,normalized growth,"locus YPL055C, strain LGE1, hits give low values",0.978
same,normalized growth,"locus YPL241C, strain CIN2, hits give low values",0.945
same,normalized growth,"locus YPR135W, strain CTF4, hits give low values",0.941

# Reference: PubChem BioAssay AID1159580 (chemical genetic matrix, 2015)
